{"source": "PubChem BioAssay AID1347417", "about": "(National Center for Advancing Translational Sciences (NCATS), 2020)", "note": "Hit rate of the full screen: of about 120,000 compounds, about 5,300 (4.4%) were called active. Not shown: some 22% with an inconclusive outcome. Calls follow the shape of the dose curve; as a rule, active = well fitted inhibition curve with a large enough effect; inconclusive = small, poorly fitted or top-dose-only effect; inactive = no such curve, though single readings can be large or run the other way. The sample as a whole holds a higher share of actives than the screen did. Potency is read from the fitted curve at half-maximal effect.", "data": [{"test": "qHTS Primary assay for Inhibitors of Plasmodium falciparum Dd2 growth in vitro; also: nearly all actives have a fitted effect of over 65% in size;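 as to activity, negative = inhibition: plate controls were DMSO vehicle for no effect and reference drug for full effect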", "settings": "P. falciparum Dd2 growth, SYBR Green, 72 h; series mostly up to 28.9 µM; activity, negative = inhibition: at the top concentration", "how_it_was_run": "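Readout: SYBR Green fluorescence, 485 nm excitation, 535 nm emission, after ~16 h lysis at 37C. Before that, Dd2-infected red cells (2.5% hematocrit) grew 72 h with compound, 29 uM top final concentration.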", "values": [{"smiles": "CN(C)C[C@@H]1CN(Cc2ccccn2)C[C@H]1NC(=O)c1cc(Cl)ccc1F", "activity, negative = inhibition": "-5.45% (inactive)"}, {"smiles": "Cc1ccc(C2=NC3(CCN(C(=O)c4ccc(C#N)cc4)CC3)ON2)cc1", "Potency": "4.47 µM (active)"}, {"smiles": "CC1=C[C@@H](CNC(C)C)[C@H](C(C)C)C[C@H]1Cc1nnc(-c2ccncc2)o1", "outcome": "inactive [at 44.1 µM]"}, {"smiles": "Cc1cccc(C(=O)NCCC2CCN(C(=O)Nc3ccc(F)cc3F)CC2)c1", "outcome": "inactive"}, {"smiles": "Cc1cccc(C(=O)N2CCC(CC(=O)NCc3ccccc3)C2)c1", "note": "(configuration not stated)", "activity, negative = inhibition": "23.5% (inactive)"}, {"smiles": "O=C1CCN(C(=O)C2CCN(C(=O)NC3CCCCC3)CC2)CCCCCCN1", "activity, negative = inhibition": "-11.1% (inactive)"}, {"smiles": "CCOC(=O)C1CCCN(C(=O)Cc2ccc(N(Cc3cccc(F)c3)C(=O)c3ccco3)cc2)C1", "note": "(configuration not stated)", "Potency": "3.98 µM (active)"}, {"smiles": "COc1ccccc1CNC(=O)CCn1c(=O)c2ccccc2n(CC(=O)Nc2cccc(Cl)c2)c1=O", "activity, negative = inhibition": "-26.5% (inactive)"}, {"smiles": "O=C1OC[C@@H]2CCN(Cc3cnc4ccccc4c3)Cc3ccc(F)cc3N12", "Potency": "5.62 µM (active)"}, {"smiles": "CS(=O)(=O)N1CCC(F)(c2nc(-c3ccccc3)no2)CC1", "activity, negative = inhibition": "13.4% (inactive)"}, {"smiles": "Cc1ccc(Oc2c(C(F)(F)F)oc3c(CN4CCCCC4)c(O)ccc3c2=O)cc1", "Potency": "3.55 µM (active)"}, {"smiles": "CCN1CC2(CCN(C(=O)c3cc4c(cc3OC)CCC4)CC2)OC1=O", "activity, negative = inhibition": "0.279% (inactive)"}, {"smiles": "O=C(CCc1ccccc1)N1CCCCCC1c1nc(-c2ccccc2)no1", "note": "(configuration not stated)", "activity, negative = inhibition": "-10.1% (inactive)"}, {"smiles": "Cn1cc(CNC(=O)C[C@@H]2C[C@H]3O[C@H](CNC4Cc5ccccc5C4)[C@@H](O)[C@H]3O2)cn1", "outcome": "inactive"}, {"smiles": "O=C(c1cccc(OC2CN(Cc3nccs3)C2)c1)N1CCOCC1", "Potency": "2.51 µM (active)"}, {"smiles": "Cc1cc(OC2CN([S+](=O)([O-])c3cccs3)C2)ccc1F", "activity, negative = inhibition": "2.46% [at 44.1 µM] (inactive)"}, {"smiles": "O=c1n(CC2CC2)nc2n1CCC(NS(=O)(=O)Cc1ccccc1)CC2", "note": "(configuration not stated)", "activity, negative = inhibition": "5.73% (inactive)"}, {"smiles": "Cc1cccc(C(=O)N2CCC(OC3CCN(Cc4ccccc4)CC3)CC2)c1", "Potency": "3.98 µM (active)"}, {"smiles": "CCC(C(=O)Nc1ccc2c(c1)CN(Cc1cc(F)cc(F)c1)C(=O)CO2)c1ccccc1", "note": "(configuration not stated)", "Potency": "6.31 µM (active)"}, {"smiles": "CCc1ccc(CNC(=O)c2cc3c(=O)n(CC)c4ccccc4c3s2)cc1", "activity, negative = inhibition": "-2.37% (inactive)"}, {"smiles": "CCOc1ccc(NC(=O)Cn2c(-c3ccc(F)cc3)nc(C)cc2=O)cc1", "outcome": "inactive"}, {"smiles": "O=C(Nc1ccc2ncnc(N3CCCCC3)c2c1)c1cccc(Cl)c1", "outcome": "inactive"}, {"smiles": "COc1ccccc1Oc1ncccc1CNC(=O)c1ccc2n[nH]nc2c1", "activity, negative = inhibition": "13.3% (inactive)"}, {"smiles": "Cc1noc(C)c1-c1cc2cc(CNC3CCOCC3)oc2c(NC2CCN(C)CC2)n1", "outcome": "inactive"}, {"smiles": "O=C(Cc1ccc(OC(F)(F)F)cc1)N1CC2CC(C1)[C@H]1CCCC(=O)N1C2", "note": "(some centres not stated)", "activity, negative = inhibition": "-23.3% (inactive)"}, {"smiles": "O=C(Cn1ccn2nc(-c3ccccc3)c(CO)c2c1=O)Nc1ccc2c(c1)CCC2", "activity, negative = inhibition": "-5.37% (inactive)"}, {"smiles": "CC(C)N1CC[C@@H]2[C@H]1C(=O)NC[C@H](CCC(=O)NCc1ccccc1)N2C", "outcome": "inactive [at 44.1 µM]"}, {"smiles": "O=C1OC[C@@H]2CCN(Cc3ccncc3)Cc3ccc(F)cc3N12", "activity, negative = inhibition": "-5.94% [at 44.1 µM] (inactive)"}, {"smiles": "CCOc1ccc(CNC(=O)c2cccc(Nc3nc4ccccc4n4nnnc34)c2)cc1OC", "Potency": "11.2 µM (active)"}, {"smiles": "Cc1noc(-c2cccn3c(CNC(=O)CCc4ccccc4)nnc23)n1", "activity, negative = inhibition": "-21% (inactive)"}, {"smiles": "CN(C)C[C@@H]1CN(C)C[C@H]1NS(=O)(=O)c1cccc(C(F)(F)F)c1", "Potency": "3.55 µM (active)"}, {"smiles": "CCc1noc(C)c1C(=O)N1CC[C@@H](NC(=O)c2ccccn2)[C@H](O)C1", "activity, negative = inhibition": "4.75% (inactive)"}, {"smiles": "O=C(NCCc1ccccc1)N1CCCCCC1CN1CCOCC1", "note": "(configuration not stated)", "Potency": "7.94 µM (active)"}, {"smiles": "O=C(c1ccc2[nH]ccc2c1)N1CCC(N2CC(OCC3CC3)C23CCOCC3)CC1", "note": "(configuration not stated)", "activity, negative = inhibition": "-12% (inactive)"}, {"smiles": "COc1cccc(SCC(=O)NCc2cc3n(n2)CCNC3)c1", "activity, negative = inhibition": "-6.36% (inactive)"}, {"smiles": "COc1ccc(N2CCC(NC(=O)c3ccc(N(C)C)cc3)C2=O)cc1", "note": "(configuration not stated)", "activity, negative = inhibition": "-12% (inactive)"}, {"smiles": "CC1=C[C@@H](CNC(=O)CCC(=O)O)[C@H](C(C)C)C[C@H]1Cc1nc2ccccc2n1C", "outcome": "inactive [at 44.1 µM]"}, {"smiles": "Cc1ccc(F)cc1NC(=O)CCSc1nc(-c2ccco2)cc(C(F)(F)F)n1", "Potency": "0.794 µM (active)"}, {"smiles": "Cn1cc(CNC(=O)C[C@@H]2C[C@H]3O[C@H](CNC(=O)Nc4cccs4)[C@@H](O)[C@H]3O2)cn1", "activity, negative = inhibition": "13.5% (inactive)"}, {"smiles": "CCCS(=O)(=O)N1CCC2(CC1)C(OC)C(=O)N2CC1CC1", "note": "(configuration not stated)", "activity, negative = inhibition": "7.35% (inactive)"}, {"smiles": "COc1ccc(-c2cnc3n2CC(C(=O)NCCCN2CCCC2=O)CC3)cc1", "note": "(configuration not stated)", "activity, negative = inhibition": "-11.1% (inactive)"}, {"smiles": "CCOc1ccccc1C(=O)N1CCC2(CC1)CN(C(C)=O)CC2COC", "note": "(configuration not stated)", "activity, negative = inhibition": "-6.6% (inactive)"}, {"smiles": "COc1ccc(Nc2nc(-c3cccc(OC)c3OC)no2)cc1", "activity, negative = inhibition": "-26.2% (inactive)"}, {"smiles": "O=C(CSc1nccn1-c1ccc(F)cc1)Nc1cccc2ccccc12", "activity, negative = inhibition": "14% (inactive)"}, {"smiles": "Cc1ccc(Cl)cc1N1CCN(C(=O)c2cccn3c(=O)c4cc(Cl)ccc4nc23)CC1", "outcome": "inactive"}, {"smiles": "COc1ccc(Nc2ncc(C(=O)Nc3cc(C)ccc3OC)c3ccccc23)cc1", "activity, negative = inhibition": "-11.9% (inactive)"}, {"smiles": "CSc1ccc(C2c3c(oc4ccccc4c3=O)C(=O)N2CCCN2CCOCC2)cc1", "note": "(configuration not stated)", "outcome": "inactive"}]}]}
